FBPA Giardia inh – Giardia lamblia aldolase inhibition; actives 0.71% (n = 290,000); A8B2U2; purified Giardia FBPA; AID 2451; Potency, µM (highest dose often 59.6 µM), for the others: top-dose activity, negative = inhibition, actives largely listed as inhibitors; further: potency means the concentration at half of the fitted maximal effect; on the % scale 0 is the no-effect control and ±100 the full control effect; nearly all actives have a fitted effect of over 55% in size
Target sequence (A8B2U2 whole entry, looked up): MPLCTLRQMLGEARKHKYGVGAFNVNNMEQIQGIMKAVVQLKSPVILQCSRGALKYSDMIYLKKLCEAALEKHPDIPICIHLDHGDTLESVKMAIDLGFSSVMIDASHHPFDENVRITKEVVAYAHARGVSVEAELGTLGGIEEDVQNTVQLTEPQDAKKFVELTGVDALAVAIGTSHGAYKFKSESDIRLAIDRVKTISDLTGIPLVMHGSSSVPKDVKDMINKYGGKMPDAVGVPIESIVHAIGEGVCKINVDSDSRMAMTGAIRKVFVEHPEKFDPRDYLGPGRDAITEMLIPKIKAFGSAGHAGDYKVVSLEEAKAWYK
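Giardia FBPA (40 nM reagent) was preincubated 10 min at RT with compound (up to 57.5 uM final), then substrate plus GAPDH/TPI/NAD/arsenate coupling system with diaphorase/resazurin was added; resorufin fluorescence (525/598 nm) was read after 20 min.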
Shiga toxin inh – inhibitors of Shiga toxin in Vero cells | inhibition, % at 38.7 µM | Vero cells, Shiga toxin protein synthesis inhibition reporter | actives 9.2% (n = 290,000); in the data active means inhibition mostly above about 28%, no sharp cut-off; inactive means mostly below about 43%; further: 0% is about no effect
Pf growth 96h – inhibits malaria parasite growth, 96 h. P. falciparum luciferase reporter growth, 96 h. Potency, µM (titrated, usually from 28.7 µM), for inactives: at the highest dose activity change, negative = inhibition, most hits filed as inhibitors. actives 6.9% (n = 320,000); further: potency means the concentration at half of the fitted maximal effect; on the % scale 0 is the no-effect control and ±100 the full control effect
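Infected RBCs, 2% Hct / 0.05% parasitemia final; luciferase-reporter P. falciparum; cpd 96 h, 37 C, 5% CO2; luciferase detection reagent; luminescence.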
NS1 function inh – influenza NS1 inhibition; actives 0.4% (n = 270,000); Potency, µM (doses to about 46.1 µM), for the others: at the top dose activity, positive = more growth; calls by dose curve; further: potency means the concentration at half of the fitted maximal effect; actives are rising curves; nearly all actives have a fitted effect of over 50% in size
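Recovery from NS1-induced slow growth read by OD600 in budding yeast switched to galactose assay medium (pH 6.0, -URA) at 1:100 dilution. Compound 23 nl per well; the matching strain lacking NS1 serves as control.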
Cycloheximide cs – counter-screen hit for Shiga toxin inhibitors, cycloheximide; cell reporter, cycloheximide protein synthesis inhibition counterscreen; max response, %; actives 12% (n = 300,000); AID 2314; in the data active means max response mostly above about 13%, no sharp cut-off; inactive means mostly below about 14%; further: read at 38.3 µM for the half of the compounds with a filed dose; 0% is about no effect
Pf growth 48h – inhibits P. falciparum growth in the first generation, 48 h | actives 5.9% (n = 310,000) | Potency, µM (highest dose often 28.7 µM), for the others: at the top dose activity change, negative = inhibition, actives largely listed as inhibitors | AID 504832 | P. falciparum luciferase growth in erythrocytes, 48 h; further: potency means the concentration at half of the fitted maximal effect; on the % scale 0 is the no-effect control and ±100 the full control effect
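Here the parasites carry a stable luciferase gene and grow inside erythrocytes in Albumax-based RPMI medium with compound for one erythrocytic cycle. Activity is scored as loss of luminescent signal.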
* hit, by the source's call; ? = inconclusive; . = not tested or not shown; [ ] = remark or other dose. An excerpt weighted towards active compounds, which were near 21% of everything screened. Unless noted, the call rests on the fitted dose curve; in most records, active means well fitted curve in the direction sought with a large enough effect; inconclusive means small, poorly fitted or top-dose-only effect, or another doubt; inactive means no such curve, though single readings can be large; an effect the other way counts as inactive or inconclusive.

SMILES	FBPA Giardia inh	Shiga toxin inh	Pf growth 96h	NS1 function inh	Cycloheximide cs	Pf growth 48h
CCC(C)NC(=O)CCn1c(-c2ccccc2)cc(C(C)=O)c1C (stereo not drawn)	0%	-2	?	-9%	-5	7%
CCOC(=O)c1ccc2c(c1)sc(=NC(=O)c1ccco1)n2CCOC	-1%	14	2%	-8%	6	12%
CCC(=O)N1N=C(c2c(-c3ccccc3)c3cc(Cl)ccc3[nH]c2=O)CC1c1ccco1 (stereo not drawn)	0%	89	?	16%	8	10µM*
c1ccc(C2(Cn3ccc4ccccc43)OCCO2)cc1	-9%	-4	?	-10%	-2	13µM*
CN(C)CCNCCCOc1ccccc1-c1ccccc1	?	-4	47%	-3%	-2	2.6µM*
Clc1ccc(C2=CSC3=NCCN23)cc1Cl	-2%	-8	?	-5%	-1	?
CCC(Sc1nc2ccncc2[nH]1)C(=O)Nc1ccc(C)c(Cl)c1 (stereo not drawn)	?	0	54%	11%	-2	11%
COC(=O)CCc1sc(NC2CCCCC2)nc1-c1ccc(OC)cc1	-14%	36	?	-20%	25*	1%
COc1ccc(C2CC(c3ccccc3)=NN2c2ccc(N)cc2)cc1 (stereo not drawn)	-13%	44*	?	?	39*	?
CC(C)NC(=O)CSc1nc2ccccc2n1CC(=O)N(C(C)C)C(C)C	5%	46*	4.1µM*	.	20*	5%
COC(=O)C(C)n1nnc2sc(-c3ccccc3)cc2c1=O (stereo not drawn)	2%	113*	226%	.	40*	201%
Cc1cccnc1NC(=O)COc1ccc2oc3c(c2c1)CCCC3	0%	28*	?	-38%	29*	?
CC1(C(=O)NCCCNc2ncc(C(F)(F)F)cc2Cl)C=CC2(CCCCC2)N1C(=O)c1ccccc1 (stereo not drawn)	0%	.	.	.	.	.
COC(=O)c1ccc(CN2C(=O)NC3(CCC(C)CC3)C2=O)cc1 (stereo not drawn)	3%	120*	-1%	.	53*	-4%
O=C(C[n+]1ccc(/C=N/O)cc1)NC1CCCCC1	7%	28	-38%	.	-5	10µM*
COc1cccc(C2CC(c3c(-c4ccccc4)c4cc(Cl)ccc4[nH]c3=O)=NN2S(C)(=O)=O)c1OC (stereo not drawn)	-5%	23	.	?	7	7.4µM*
COC(=O)c1ccc2c(=O)[nH]c(CN3c4ccccc4CC3C)nc2c1 (stereo not drawn)	-11%	-7	3.3µM*	?	-2	?
CC(C)(C)c1ccc(OCCOCCn2cnc3ccccc3c2=O)cc1	-13%	55	41%	-8%	35*	-17%
Cc1ccc(NC(=S)c2ccccc2)cc1	-11%	14*	0%	-2%	35*	113%
CCOc1ccc(CCNC(=O)CSc2nc3ncc(Cl)cc3[nH]2)cc1OCC	.	-8	?	-4%	-1	-21%
COc1ccc(NC(=S)NC(=O)/C=C/c2ccccc2)cc1	-1%	.	-30%	10%	-2	1%
Cc1csc(=O)n1CCC(=O)OCc1nnc(-c2ccc(Cl)cc2)o1	.	.	49%	.	.	28%
COc1ccc(N(Cc2cc3ccccc3[nH]c2=O)S(=O)(=O)c2ccccc2)cc1	-10%	1	-26%	-17%	1	?
COc1ccc2c(CC(=O)NNC(=O)c3cccs3)coc2c1	.	.	20%	.	.	31%
Cc1ccc(OCc2nnc(NC(=O)c3ccco3)s2)cc1	-1%	-19	5%	-34%	-2	.
CC(=O)NCc1ccc(S(=O)(=O)N2CCN(S(=O)(=O)c3ccc4ccccc4c3)CC2)cc1	.	.	0%	.	.	5%
